# In PubChem BioAssay AID485284 (NMMLSC, 2010):
# Entries with a potency or affinity are not part of this list.
# Test: inhibitors of CD8+ T cell–vesicle binding, dose response, mouse 2C CD8+ T cells, flow cytometry (AID 485284);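 further: drosophila derived vesicles carrying Ld MHC with QL9 peptide plus B7-1 and ICAM-1; vesicle binding seen as anti-B7-1 PE fluorescence on CD8 gated cells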
# Conditions: 2C mouse CD8+ T cell-exosome binding; at 45 µM (top of the series)
row,Structure (SMILES),"binding remaining, % of control"
1,CCCCn1c(N)c(N(CCOC)C(=O)C2CC(=O)N(c3ccc(CC)cc3)C2)c(=O)[nH]c1=O (stereo not drawn),17.2%
2,Cc1cc(S(=O)(=O)N2CCN(Cc3ccccc3)CC2)c(C)s1,94.5%
3,COc1ccc(NC(=O)CC2C(=O)N(Cc3ccccc3)C(=S)N2CCN2CCOCC2)cc1 (stereo not drawn),106%
4,O=C(Cn1cc2c(n1)CCCC2)NCc1ccccn1,106%
5,COc1ccc([C@H]2CC(=O)C=C(c3cccc(Cl)c3)C2)cc1,141%
6,O=C(Nc1ncc([N+](=O)[O-])s1)c1cccs1,56.8%
7,COc1ccccc1NS(=O)(=O)c1cc(NC(=O)CNC(=O)c2cc(C)cc(C)c2)ccc1C,40.9%
8,CCOC(=O)N1CCN(C(=O)c2ccc(CS(=O)Cc3ccc(C)cc3)o2)CC1 (stereo not drawn),44.7%
9,COc1ccc(NC(=O)COC(=O)c2cc(Cl)ccc2O)cc1S(=O)(=O)N1CCCCC1,75.3%
10,CCOC(=O)Nc1sc(C)c(C)c1C(N)=O,103%
11,O=C(NC(=S)NCc1ccco1)c1ccc(Br)cc1,136%
12,COc1ccccc1C(=O)COC(=O)C1CCN(S(=O)(=O)c2ccc(C)c(C)c2)CC1,24.2%
13,CCOc1ccc(CCNC(=O)CCS(=O)(=O)c2ccc(C)cc2)cc1OCC,94%
14,COc1ccc(-c2cc(=O)c3cc(O)ccc3o2)cc1,110%
15,CC(C)(C)NC(=O)COc1ccc(CNCc2ccccn2)cc1,120%
16,COc1cc(CNCc2cccnc2)ccc1OCC(=O)NC1CCCCC1,128%
17,C=CCNC(=S)Nc1sc2c(c1C(N)=O)CCCC2,163%

row,Structure (SMILES),"binding remaining, % of control"
1,CC(C)C(C(=O)NC1=NCCS1)c1ccc(Cl)cc1 (stereo not drawn),31.2%
2,CC1CCCN(CC(=O)NC(=O)NC2CCCCC2)C1 (stereo not drawn),109%
3,O=C(CCC(=O)N1CCOCC1)NCc1cccc(C(F)(F)F)c1,64.2%
4,Cc1cccc(C(=O)OCC(=O)NN2C(=O)NC3(CCC(C)CC3)C2=O)c1O (stereo not drawn),209%
5,Cc1cnc(C(=O)Nc2ccc(C)c(S(=O)(=O)N3CCCCC3)c2)cn1,114%
6,COc1ccc(CNC(=O)COC(=O)CCN2C(=O)C3CC=CCC3C2=O)cc1OC (stereo not drawn),190%
7,CSCCC(NC(=O)c1ccc(=O)n(C)n1)c1nc2ccccc2[nH]1 (stereo not drawn),149%
8,COC(=O)c1ccc(OC(=O)CS(=O)c2ccccc2[N+](=O)[O-])cc1 (stereo not drawn),97.9%
9,CCC1(c2ccccc2)NC(=O)N(CC(=O)Nc2cc(Cl)ccc2N2CCN(C)CC2)C1=O (stereo not drawn),124%
10,COc1cc(F)c(C2=CC(=O)C[C@H](c3ccc(F)cc3)C2)cc1F,108%
11,O=C(/C=C/c1ccc(Br)cc1)c1ccc(NC(=O)c2ccco2)cc1,98.2%
12,Cc1c(Cl)cccc1NC(=O)c1cc(C2CC2)on1,86%
13,Cc1ccc(S(=O)(=O)N2CCN(C(=O)CNC(=O)c3ccc(Cl)cc3)CC2)cc1,219%
14,CCOC(=O)c1ccc(NC(=O)CN2C(=O)NC3(CCCCCCC3)C2=O)cc1,44.2%
15,CCOc1ccc(NC(=O)CN(C)C(=O)C2CC(=O)N(Cc3ccco3)C2)cc1OCC (stereo not drawn),145%
16,COc1ccc2c(c1)-c1c(sn(-c3ccc(OC)c(OC)c3)c1=S)C(C)(C)N2,116%
